This passage reports outcome and AC50 results from PubChem BioAssay (EPA / NIEHS).

A word on the AC50: it is the concentration giving half of the maximal activity seen.

In experiment [1] the target is Paired box protein Pax-6 (Homo sapiens) (UniProt P26367). The experiment in a line: ATG_Pax6_CIS: Attagene CIS-FACTORIAL HepG2 Assay for human Paired Box 6 (PAX6) (AID 2282956). To be noted: HepG2 CIS-FACTORIAL PAX6 reporter transcription, RNA readout; actives raise or lower the signal. The essentials:
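After twenty-four hours of chemical exposure, transfected HepG2 cells are harvested for RNA. Cis-promoter reporter transcripts are amplified, fluorescently labelled and sized by capillary electrophoresis, with gain and loss of signal scored against DMSO.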

A short description of experiment [2]: ATG_PXRE_CIS: Attagene CIS-FACTORIAL HepG2 Assay for human Pregnane X Receptor Element (PXRE) (AID 2282957). To be noted: HepG2 Attagene CIS-FACTORIAL PXRE reporter, mRNA; actives raise or lower the signal. The essentials: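 Transfect HepG2 with MRTUs (cis promoter elements); dose chemical, incubate 24 h; isolate RNA, RT with oligo(dT), PCR, 6-FAM label, HpaI cut, CE. Gain/loss fit vs DMSO.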

Experiment [3] can be described thus: ATG_PPRE_CIS: Attagene CIS-FACTORIAL HepG2 Assay for human Peroxisome Proliferator-activated Response Element (PPRE) (AID 2282958). The settings on record: HepG2 PPRE cis-element reporter, Attagene transcription factor profiling; actives raise or lower the signal. An outline of the steps: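 HepG2, transient MRTU transfection (cis promoter elements, endogenous TFs). 24 h dosing. RNA → oligo(dT) RT → PCR → 6-FAM primer extension → HpaI digest → CE. Bidirectional fit vs DMSO.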

Experiment [4] can be described thus: ATG_RORE_CIS: Attagene CIS-FACTORIAL HepG2 Assay for human RAR-related Orphan Receptor Element (RORE) (AID 2282959). The settings on record: HepG2 Attagene cis-factorial RORE reporter, mRNA; actives raise or lower the signal. The essentials:
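Transient MRTU transfection of human HepG2 liver cells (FuGene 6); 24 h compound exposure; TriZol RNA, oligo(dT) RT, PCR, FAM labeling, HpaI cut, CE fragment analysis. DMSO = negative control/baseline.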

A short description of experiment [5]: ATG_Sox_CIS: Attagene CIS-FACTORIAL HepG2 Assay for human SRY-box transcription factor (SOX) (AID 2282960). The settings on record: HepG2 Attagene cis-factorial SOX reporter, mRNA; actives raise or lower the signal. The essentials: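 Endogenous factor activity in human liver HepG2 cells carrying transfected cis-regulated reporter units. RNA taken 24 h post-dose, reverse-transcribed, PCR-amplified and sized by capillary electrophoresis. Gain or loss of signal fitted relative to DMSO.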

Experiment [6] deals with Transcription factor Sp1 (Homo sapiens) (UniProt P08047). Kind of experiment: ATG_Sp1_CIS: Attagene CIS-FACTORIAL HepG2 Assay for human Specificity Protein 1 (Sp1) (AID 2282961). To be noted: HepG2 Sp1 cis-reporter transcription, actives raise or lower the signal. The essentials: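 Transient MRTU-transfected HepG2, 24 h compound exposure. Total RNA → oligo(dT) RT → PCR of reporter → 6-FAM primer extension → HpaI digest → CE. Endpoint fitted both directions vs DMSO.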
Chain of Transcription factor Sp1 (Homo sapiens) (P08047 whole entry, looked up): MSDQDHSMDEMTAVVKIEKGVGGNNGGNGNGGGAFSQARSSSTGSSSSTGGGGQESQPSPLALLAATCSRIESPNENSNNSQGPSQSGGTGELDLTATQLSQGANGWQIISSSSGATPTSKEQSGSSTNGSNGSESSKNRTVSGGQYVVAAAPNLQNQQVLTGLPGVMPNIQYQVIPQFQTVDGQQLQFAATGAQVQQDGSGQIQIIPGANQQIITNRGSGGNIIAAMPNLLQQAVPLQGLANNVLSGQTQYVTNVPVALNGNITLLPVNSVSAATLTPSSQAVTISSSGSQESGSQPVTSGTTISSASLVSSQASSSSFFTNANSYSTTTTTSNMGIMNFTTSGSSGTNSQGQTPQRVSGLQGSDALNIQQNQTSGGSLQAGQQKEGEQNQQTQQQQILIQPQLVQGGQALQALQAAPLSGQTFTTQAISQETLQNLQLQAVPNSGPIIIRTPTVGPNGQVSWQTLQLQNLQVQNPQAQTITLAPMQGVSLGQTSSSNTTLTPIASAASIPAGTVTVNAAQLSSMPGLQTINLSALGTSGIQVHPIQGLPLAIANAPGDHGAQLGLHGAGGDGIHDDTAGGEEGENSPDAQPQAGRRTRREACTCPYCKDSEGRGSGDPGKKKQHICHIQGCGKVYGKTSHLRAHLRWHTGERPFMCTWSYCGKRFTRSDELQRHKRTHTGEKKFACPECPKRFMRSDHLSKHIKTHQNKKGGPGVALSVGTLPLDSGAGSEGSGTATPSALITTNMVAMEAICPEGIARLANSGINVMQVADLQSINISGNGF

Experiment [7] in a line: ATG_SREBP_CIS: Attagene CIS-FACTORIAL HepG2 Assay for human Sterol Regulatory Element Binding (SREBP) (AID 2282962). The settings on record: HepG2 Attagene cis-factorial SREBP reporter, mRNA; actives raise or lower the signal. The essentials: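 Twenty-four hours after chemical dosing of transfected HepG2 cultures, reporter RNA was converted to cDNA, amplified, end-labelled with 6-FAM and resolved by capillary electrophoresis. Responses were fitted relative to DMSO.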

Experiment [8] has as its target Signal transducer and activator of transcription 3 (Homo sapiens) (UniProt P40763). The experiment in a line: ATG_STAT3_CIS: Attagene CIS-FACTORIAL HepG2 Assay for human Signal Transducer and Activator of Transcription 3 (STAT3) (AID 2282963). The settings on record: HepG2, Attagene cis-factorial STAT3 reporter transcription; actives raise or lower the signal. An outline of the steps:
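After a 24 h compound incubation, total RNA from MRTU-transfected HepG2 cells was converted to cDNA and reporter sequences PCR-amplified, labelled and profiled by capillary electrophoresis. Gain and loss of signal were referenced to DMSO.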

Experiment [9] in a line: ATG_TA_CIS: Attagene CIS-FACTORIAL HepG2 Assay for human TA Basal Promoter (AID 2282964). To be noted: HepG2 Attagene CIS-factorial TA basal promoter reporter; actives raise or lower the signal. An outline of the steps: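 Read-out: fluorescent reporter-transcript fragments resolved by capillary electrophoresis after RT-PCR and HpaI digestion. Source: HepG2 cells carrying transiently transfected multi-reporter cis constructs, treated 24 h. Endpoint fitted bidirectionally relative to DMSO.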

The nature of experiment [10]: ATG_TCF_b_cat_CIS: Attagene CIS-FACTORIAL HepG2 Assay for human T-Cell-Factor with beta-catenin (TCF/b-cat) (AID 2282965). The settings on record: HepG2 TCF/beta-catenin cis-reporter transcription, actives raise or lower the signal. An outline of the steps: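 Endogenous transcription factor activity is captured through cis-promoter reporter constructs transiently introduced into human HepG2 liver cells. Induced reporter mRNA is measured after 24 h and fitted bidirectionally relative to DMSO.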

The nature of experiment [11]: ATG_TAL_CIS: Attagene CIS-FACTORIAL HepG2 Assay for human TAL Basal Promoter (AID 2282966).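 Also: background control endpoint measuring basal TAL promoter reporter mRNA not a specific factor.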 To be noted: HepG2 Attagene cis-factorial TAL promoter reporter; actives raise or lower the signal. An outline of the steps: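 Fluorescence of labelled reporter cDNA fragments, resolved by capillary electrophoresis, gave the readout. Human HepG2 liver cells carried transiently transfected cis-element reporter units and were treated for 24 hours; activity was fitted bidirectionally against DMSO.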

The nature of experiment [12]: ATG_TGFb_CIS: Attagene CIS-FACTORIAL HepG2 Assay for human Transforming Growth Factor (TGF) (AID 2282967). The settings on record: HepG2 Attagene CIS TGFb reporter, mRNA transcription; actives raise or lower the signal. The essentials:
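Transient MRTU transfection of HepG2 (FuGene 6). Dose 24 h. TriZol RNA, oligo(dT) RT, PCR, 6-FAM primer extension, HpaI cut, CE. Bidirectional fit, DMSO = baseline.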

Experiment [13] is described as follows: ATG_VDRE_CIS: Attagene CIS-FACTORIAL HepG2 Assay for human Vitamin D Receptor Element (VDRE) (AID 2282968). The settings on record: HepG2 VDRE cis-reporter transcription, actives raise or lower the signal. An outline of the steps: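 In transiently transfected HepG2 liver cells, gain or loss of reporter mRNA after 24 h exposure is scored relative to DMSO, using fluorescence detection by capillary electrophoresis of RT-PCR products.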

Experiment [14] deals with Steroid hormone receptor ERR1 (Homo sapiens) (UniProt P11474). Kind of experiment: ATG_ERRa_TRANS: Attagene TRANS-FACTORIAL HepG2 Assay for human Estrogen-Related Receptor alpha (ERRa) (AID 2282971; active = hit-call score of the fitted dose curve at least 0.9, where 1 is the maximum). To be noted: HepG2 Attagene TRANS reporter, ERRa transactivation. The essentials:
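Reporter transcript induction was quantified by RT-PCR and capillary electrophoresis of FAM-labelled, HpaI-cut products after 24 h treatment of HepG2 cells carrying transiently transfected GAL4-UAS reporter units and an exogenous ERRa-Gal4 fusion; activity scored as increase over DMSO.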

Experiment [15] has as its target X-box-binding protein 1 (Homo sapiens) (UniProt P17861). The experiment in a line: ATG_Xbp1_CIS: Attagene CIS-FACTORIAL HepG2 Assay for human X-box Binding Protein 1 (XBP1) (AID 2282972). To be noted: HepG2 XBP1 cis-element reporter, Attagene multiplex; actives raise or lower the signal. An outline of the steps: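 After a 24-hour chemical exposure of HepG2 cells carrying cis-regulated reporters, reporter mRNA levels are assessed. Quantification uses RT-PCR, 6-FAM labelling and capillary electrophoresis. Gain- or loss-of-signal is fitted against DMSO.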

The target in experiment [16] is Estrogen-related receptor gamma (Homo sapiens) (UniProt P62508). Kind of experiment: ATG_ERRg_TRANS: Attagene TRANS-FACTORIAL HepG2 Assay for human Estrogen-Related Receptor gamma (ERRg) (AID 2282977; active = hit-call score of the fitted dose curve at least 0.9, where 1 is the maximum;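 also: hits increase reporter signal over DMSO so potencies reflect activators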). The settings on record: HepG2 Attagene TRANS reporter, ERRg transactivation. The essentials: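 Transient HepG2 transfectants, 24 h compound exposure, GAL4-UAS reporter mRNA by RT-PCR/6-FAM labelling/capillary electrophoresis; positive direction vs DMSO.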
Chain of Estrogen-related receptor gamma (Homo sapiens) (P62508 whole entry, looked up, the tested form may be a part): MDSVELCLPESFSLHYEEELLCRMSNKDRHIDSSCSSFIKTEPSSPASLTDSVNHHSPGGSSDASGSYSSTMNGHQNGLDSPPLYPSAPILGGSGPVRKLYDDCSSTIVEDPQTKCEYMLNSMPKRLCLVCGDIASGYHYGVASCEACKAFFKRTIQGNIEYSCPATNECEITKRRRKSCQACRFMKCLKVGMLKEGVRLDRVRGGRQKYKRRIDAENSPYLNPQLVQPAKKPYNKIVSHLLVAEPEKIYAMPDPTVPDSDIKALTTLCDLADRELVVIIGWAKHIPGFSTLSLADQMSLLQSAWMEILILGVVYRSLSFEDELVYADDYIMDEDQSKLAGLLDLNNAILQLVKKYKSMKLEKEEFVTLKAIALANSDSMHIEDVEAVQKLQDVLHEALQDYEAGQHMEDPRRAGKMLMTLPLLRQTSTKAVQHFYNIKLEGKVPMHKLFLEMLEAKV

For experiment [17], the target named is Nuclear receptor subfamily 1 group I member 3 (Homo sapiens) (UniProt Q14994). Kind of experiment: ATG_CAR_TRANS: Attagene TRANS-FACTORIAL HepG2 Assay for human Constitutive Androstane Receptor (CAR) (AID 2282969; active = hit-call score of the fitted dose curve at least 0.9, where 1 is the maximum;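 also: activators raise reporter mRNA above DMSO so AC50 marks induction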). To be noted: HepG2 Attagene TRANS-FACTORIAL CAR reporter. The essentials: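 Readout is reporter mRNA induction, quantified by fluorescent primer extension and capillary electrophoresis after RT-PCR. Cells were HepG2 transiently carrying chimeric NR-Gal4 constructs with GAL4-UAS reporters, treated for 24 h; activity scored upward from DMSO.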
Chain of Nuclear receptor subfamily 1 group I member 3 (Homo sapiens) (Q14994 whole entry, looked up, the tested form may be a part): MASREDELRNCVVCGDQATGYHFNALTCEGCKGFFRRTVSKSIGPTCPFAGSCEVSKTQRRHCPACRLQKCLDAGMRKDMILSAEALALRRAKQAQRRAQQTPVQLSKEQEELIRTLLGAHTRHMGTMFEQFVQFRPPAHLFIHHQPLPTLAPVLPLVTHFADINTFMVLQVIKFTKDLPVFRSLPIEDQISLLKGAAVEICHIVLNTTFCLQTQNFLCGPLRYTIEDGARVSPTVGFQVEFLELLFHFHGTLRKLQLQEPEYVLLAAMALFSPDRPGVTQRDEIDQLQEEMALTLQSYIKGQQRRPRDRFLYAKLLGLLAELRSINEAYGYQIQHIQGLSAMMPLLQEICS

Experiment [18] is described as follows: ATG_M_19_TRANS: Attagene TRANS-FACTORIAL HepG2 Assay for M19 Transcription Factor (Internal Marker) (AID 2282974; active = hit-call score of the fitted dose curve at least 0.9, where 1 is the maximum). To be noted: HepG2 Attagene TRANS-FACTORIAL M19 internal marker reporter. The essentials: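 Fluorescence of 6-FAM-labelled reporter cDNA fragments, separated by capillary electrophoresis, served as the readout. These derived from HepG2 cells carrying transfected GAL4-UAS reporter units after 24 h dosing, with DMSO as negative control.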

Experiment [19] in a line: ATG_GAL4_TRANS: Attagene TRANS-FACTORIAL HepG2 Assay for GAL4 (Internal Marker) (AID 2282976; active = hit-call score of the fitted dose curve at least 0.9, where 1 is the maximum). To be noted: HepG2 Attagene TRANS GAL4 internal marker reporter. An outline of the steps:
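First, HepG2 cells were transfected with reporter units under GAL4-UAS control. Next, they were treated with chemical for 24 h. Finally, RNA was reverse-transcribed, PCR-amplified, FAM-labelled and resolved by capillary electrophoresis, with induction scored against DMSO.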

Values joined by “and” are separate entries in the source; they are usually repeats but may differ in a detail not shown here. Equal values may be shown once. Inconclusive results are not listed. A structure can be active in one record and inactive in another. Active and inactive are the calls of the source. The calls were made as follows, unless noted: active = hit-call score of the fitted dose curve at least 0.9, where 1 is the maximum; inactive = score below 0.9.

Chain of Paired box protein Pax-6 (Homo sapiens) (P26367 whole entry, looked up): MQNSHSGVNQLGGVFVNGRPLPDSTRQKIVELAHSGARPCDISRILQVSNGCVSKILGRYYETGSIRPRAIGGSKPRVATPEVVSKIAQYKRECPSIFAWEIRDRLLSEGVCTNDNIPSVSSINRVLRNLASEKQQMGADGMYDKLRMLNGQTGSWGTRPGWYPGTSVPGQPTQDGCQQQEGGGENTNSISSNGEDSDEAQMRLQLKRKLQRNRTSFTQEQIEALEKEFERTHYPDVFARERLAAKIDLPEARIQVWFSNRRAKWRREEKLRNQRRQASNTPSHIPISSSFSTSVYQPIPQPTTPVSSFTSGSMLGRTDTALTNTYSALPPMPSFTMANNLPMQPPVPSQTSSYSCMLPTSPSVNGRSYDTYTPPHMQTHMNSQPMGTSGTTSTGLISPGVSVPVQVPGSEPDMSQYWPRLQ
Chain of Signal transducer and activator of transcription 3 (Homo sapiens) (P40763 whole entry, looked up): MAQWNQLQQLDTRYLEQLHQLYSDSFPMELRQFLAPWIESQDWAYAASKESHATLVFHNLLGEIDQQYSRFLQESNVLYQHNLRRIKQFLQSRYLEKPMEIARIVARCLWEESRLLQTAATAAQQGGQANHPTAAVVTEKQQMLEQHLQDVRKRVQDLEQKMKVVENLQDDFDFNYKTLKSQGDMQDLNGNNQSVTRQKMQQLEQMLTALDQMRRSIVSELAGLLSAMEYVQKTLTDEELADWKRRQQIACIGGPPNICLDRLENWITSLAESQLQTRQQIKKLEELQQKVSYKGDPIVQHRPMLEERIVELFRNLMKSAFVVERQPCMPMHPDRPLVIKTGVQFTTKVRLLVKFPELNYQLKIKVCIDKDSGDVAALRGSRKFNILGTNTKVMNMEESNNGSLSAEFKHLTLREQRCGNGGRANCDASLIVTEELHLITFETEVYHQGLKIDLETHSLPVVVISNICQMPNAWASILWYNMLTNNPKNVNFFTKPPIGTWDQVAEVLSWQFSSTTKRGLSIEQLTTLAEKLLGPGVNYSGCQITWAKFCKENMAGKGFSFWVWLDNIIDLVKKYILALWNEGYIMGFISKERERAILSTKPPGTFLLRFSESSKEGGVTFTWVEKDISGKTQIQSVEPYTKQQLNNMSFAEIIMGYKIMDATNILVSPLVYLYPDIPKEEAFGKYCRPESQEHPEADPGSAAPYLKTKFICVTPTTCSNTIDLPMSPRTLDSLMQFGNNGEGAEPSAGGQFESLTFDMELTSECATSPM
Chain of X-box-binding protein 1 (Homo sapiens) (P17861 whole entry, looked up): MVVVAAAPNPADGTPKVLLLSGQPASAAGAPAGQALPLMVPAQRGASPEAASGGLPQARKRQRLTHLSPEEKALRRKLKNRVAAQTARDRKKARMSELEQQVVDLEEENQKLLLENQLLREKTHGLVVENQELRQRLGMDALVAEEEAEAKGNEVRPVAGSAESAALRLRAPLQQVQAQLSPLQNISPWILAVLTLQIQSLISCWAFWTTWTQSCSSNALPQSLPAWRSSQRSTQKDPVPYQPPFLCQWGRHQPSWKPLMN
Chain of Steroid hormone receptor ERR1 (Homo sapiens) (P11474 whole entry, looked up, the tested form may be a part): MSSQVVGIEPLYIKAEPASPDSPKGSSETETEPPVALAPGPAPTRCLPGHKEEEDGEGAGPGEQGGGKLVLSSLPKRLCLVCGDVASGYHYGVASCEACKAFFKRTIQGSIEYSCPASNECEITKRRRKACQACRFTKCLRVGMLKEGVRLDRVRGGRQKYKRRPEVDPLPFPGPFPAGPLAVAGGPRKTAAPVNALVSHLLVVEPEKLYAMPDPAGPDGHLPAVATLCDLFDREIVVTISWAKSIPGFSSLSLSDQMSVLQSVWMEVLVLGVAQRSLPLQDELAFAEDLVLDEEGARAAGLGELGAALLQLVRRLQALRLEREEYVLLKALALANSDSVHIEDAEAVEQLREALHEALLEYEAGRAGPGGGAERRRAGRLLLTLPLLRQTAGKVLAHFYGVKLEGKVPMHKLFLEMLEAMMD

Take `Cc1cn([C@H]2C[C@H](N=[N+]=[N-])[C@@H](CO)O2)c(=O)[nH]c1=O`: the call in experiment [1], in experiment [2], in [3], in experiment [4], in [5] and in [6] was inactive. In addition, the outcome in experiment [7], in [8], in [9], in experiment [10], in [11] and in [12] was inactive. In addition, the call in experiment [13], in experiment [14], in [15] and in experiment [16] was inactive.
On to `O=C(O)Cc1cc(I)c(Oc2ccc(O)c(I)c2)c(I)c1`, for which the result in experiment [1], in [5], in experiment [6], in experiment [7], in experiment [8] and in experiment [9] was inactive. The call in experiment [10], in experiment [11], in experiment [12], in [17], in experiment [15] and in experiment [18] was inactive. Moreover, the molecule was classed as inactive in experiment [19] and in [16]. The AC50 in experiment [2] is 26.3 µM (active) and 26.1 µM (active) and 7.66 µM (active); in experiment [4], 34.9 µM (active) [middle of 4 runs]; in experiment [7], 11.4 µM (active); in experiment [10], 51.2 µM (active); in experiment [13], 33.7 µM (active) [middle of 4 runs].
Regarding `O=C1c2ccccc2C(=O)N1CCc1noc(-c2ccc(CN3CCCCCC3)s2)n1`, the molecule was called inactive in experiment [1], in experiment [4], in experiment [5], in [6], in [7] and in experiment [8]. Besides, the call in experiment [9], in experiment [10], in experiment [11], in experiment [12] and in experiment [15] was inactive. In addition, the AC50 in experiment [2] is 2.09 µM (active).
Turning to `c1ccc2n[nH]nc2c1`, the molecule was classed as inactive in experiment [1], in experiment [2], in [3], in [4], in experiment [5] and in experiment [6]. For the same molecule, the outcome in experiment [7], in experiment [8], in experiment [9], in experiment [10], in experiment [11] and in [12] was inactive. In addition, the molecule was called inactive in [17], in [15], in experiment [18] and in experiment [19].
For the molecule `Cc1ccc2oc(CN(Cc3ccccc3)C(=O)Nc3c(F)cc(F)cc3F)c(-c3ccc(Cl)cc3)c2c1`, the outcome in experiment [1], in experiment [4], in [5], in experiment [6], in experiment [7] and in [8] was inactive. Moreover, the outcome in experiment [9], in experiment [10], in experiment [11], in [12], in [13] and in [14] was inactive. The molecule was classed as inactive in [15] and in experiment [18]. Also, the AC50 in experiment [2] was 0.63 µM (active).
In the case of `Oc1ccccc1`, the outcome in experiment [1], in experiment [2], in experiment [3], in experiment [4], in experiment [5] and in experiment [6] was inactive. Besides, the result in experiment [7], in [8], in experiment [9], in experiment [10], in experiment [11] and in experiment [12] was inactive. Further, the outcome in experiment [17], in [15], in [18] and in experiment [19] was inactive.
